The record followed here is PubChem BioAssay (NCATS).

For assay [1], the target named is Glutathione peroxidase 1 (Homo sapiens) (UniProt P07203). The experiment in a line: Primary qHTS Assay for Inhibitors of Recombinant Selenoprotein Glutathione Peroxidase 1 (GPX1) (AID 1845191). Also: nearly all actives have a fitted effect of over 65% in size. As to activity, negative = inhibition: % is scaled to controls: 0 for no effect and ±100 for the full control effect. The method in brief: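 10 nM GPX1 + cpd, 30 min RT; start w/ 1 mM GSH, 0.5 mM cumene hydroperoxide, 0.5 mM NADPH, 100 nM GR, 0.01% BSA; buffer 50 mM Tris-HCl pH 7.5, 2 mM EDTA, 150 mM NaCl; Fl 340/450, 0 & 15 min.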
Sequence of Glutathione peroxidase 1 (Homo sapiens) (P07203 whole entry, looked up): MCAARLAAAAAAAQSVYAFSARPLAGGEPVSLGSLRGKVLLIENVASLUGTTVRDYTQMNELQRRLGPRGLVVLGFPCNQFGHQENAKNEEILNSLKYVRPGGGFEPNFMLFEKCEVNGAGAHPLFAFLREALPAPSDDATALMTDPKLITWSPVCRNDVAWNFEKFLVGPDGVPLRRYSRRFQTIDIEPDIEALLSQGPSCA

Assay [2] addresses Phospholipid hydroperoxide glutathione peroxidase GPX4 (Homo sapiens) (UniProt P36969). The experiment in a line: Primary qHTS Assay for Inhibitors of Recombinant Selenoprotein Glutathione Peroxidase 4 (GPX4) (AID 1845192). Also: nearly all actives have a fitted effect of over 65% in size. As to activity change, negative = inhibition: series mostly up to about 50 µM; % is scaled to controls: 0 for no effect and ±100 for the full control effect. The method in brief:
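NADPH consumption, followed by fluorescence at 340/450 nm between 0 and 15 min, reports GPX4 activity via coupled glutathione reductase (100 nM). Enzyme 200 nM was pre-exposed to compound 30 min; 0.5 mM cumene hydroperoxide and 1 mM GSH served as substrates.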
In general terms: Quantitative high-throughput screening tests each substance at several concentrations.

For assay [3], the target named is Luciferin 4-monooxygenase (Photinus pyralis) (UniProt P08659). The experiment in a line: Primary firefly luciferase (FLuc) qHTS assay for identification of artifact compounds. (AID 1845220). Also: nearly all actives have a fitted effect of over 60% in size. Also: potency is read from the fitted curve at half-maximal effect.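 As to activity change, negative = inhibition: series mostly up to about 54 µM; plate controls were DMSO vehicle for no effect and no enzyme for full effect.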 The method in brief: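 Compounds sat 15 min at room temperature with 10 uM luciferin and 10 uM ATP (pH 7.6 Tris acetate). Firefly luciferase (10 nM final) was then added, and luminescence was read 5 min later. Data normalized to no-enzyme and DMSO controls were Hill-fitted.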

Assay [4] is described as follows: Primary fluorescence-based thiol-reactive (MSTI) qHTS assay for identification of artifact compounds. (AID 1845221).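 Also: series mostly up to about 54 µM; thiol-reactive compounds lower the probe fluorescence signal; nearly all actives have a fitted effect of over 65% in size.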 In outline: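 MSTI probe at 4 uM final in 2% DMSO/PBS pH 7.4; compounds, 1 h at room temperature in dark. Fluorescence Ex/Em 525/598 nm, normalised to Acetyl-MSTI and MSTI, fitted to 4-parameter Hill.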
For assay [5], the system named is Nanoluciferase (engineered Oplophorus gracilirostris luciferase). The experiment in a line: Primary Nanoluciferase (NLuc) qHTS assay for identification of artifact compounds. (AID 1845222). Also: potency is read from the fitted curve at half-maximal effect.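 As to activity, negative = inhibition: series mostly up to about 54 µM; 0% = DMSO and -100% = no enzyme.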 The method in brief:
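Luminescence from secreted NLuc (filtered, 1:55-diluted S16 cell medium) read 5 min after Nano-Glo substrate; compounds preincubated 15 min, RT. Hill fits of inhibition normalized to DMSO and no-enzyme.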

A short description of assay [6]: Primary redox qHTS assay for identification of artifact compounds. (AID 1845223).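 Also: 0% = DMSO and 100% = reference compound.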 The method in brief: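 Amplex Red (25 uM) and HRP (250 mU/mL) in HBSS, with compounds for 15 min, then 250 uM DTT for 30 min, room temperature, dark. Fluorescence 525/598 nm read; normalized to DMSO and 10 uM DA3003; Hill fit.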

Unmarked numbers belong to inactive results. Inconclusive results are not listed. The source made the active and inactive calls. Calls follow the shape of the dose curve; as a rule, active = well fitted curve in the direction sought with a large enough effect; inconclusive = small, poorly fitted or top-dose-only effect, or another doubt; inactive = no such curve, though single readings can be large; an effect the other way counts as inactive or inconclusive.

Sequence of Phospholipid hydroperoxide glutathione peroxidase GPX4 (Homo sapiens) (P36969 whole entry, looked up): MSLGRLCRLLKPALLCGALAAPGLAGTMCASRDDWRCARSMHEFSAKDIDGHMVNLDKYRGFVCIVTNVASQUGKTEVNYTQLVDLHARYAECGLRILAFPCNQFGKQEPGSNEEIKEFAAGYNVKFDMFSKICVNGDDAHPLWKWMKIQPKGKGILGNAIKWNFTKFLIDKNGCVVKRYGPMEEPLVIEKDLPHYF

As to `CCOC(=O)N1CCC(N2CCC[C@@H](NC(=O)c3ccccc3C)C2)CC1`, the Potency result in assay [1], in assay [2], in assay [3], in assay [4], in assay [5] and in assay [6] was “inactive” each time.
Consider `C#Cc1cccc(Nc2nc3cc(C(=O)O)ccc3c3cncnc23)c1`, for which the Potency entry in assay [1], in assay [2], in assay [3], in assay [4] and in assay [6] was “inactive” throughout.
As to `CCC(C)C1NC(=O)C(Cc2ccccc2)NC(=O)C(CCCCCC(=O)C(O)CO)NC(=O)C2CCCCN2C1=O` (stereo unspecified), the Potency entry in assay [1], in assay [2], in assay [3], in assay [4], in assay [5] and in assay [6] was “inactive” in each case.
Turning to `COc1ccc(-c2ccccc2)cc1NS(=O)(=O)c1cc(Cl)cc(Cl)c1O`, the Potency result in assay [1], in assay [2] and in assay [3] was “inactive” throughout. For the same compound, in assay [5], the Potency is 7.38 µM (active).
With `COc1ccc(CNc2nc(N(CCO)CCO)nc3c2ncn3C(C)C)cc1`, the Potency result in assay [1], in assay [2], in assay [3] and in assay [5] was “inactive” each time.
In the case of `C[C@H](Nc1ncnc2nc[nH]c12)c1cc2cccc(Cl)c2c(=O)n1-c1ccccc1`, the Potency result in assay [1], in assay [2], in assay [3], in assay [4] and in assay [6] was “inactive” in each case.
For `O=C(COc1ccc2ccccc2c1Br)Nc1cccnc1`, the Potency result in assay [1], in assay [2], in assay [4], in assay [5] and in assay [6] was “inactive” each time. Besides, the Potency in assay [3] is 6.01 µM (active).
In the case of `C/C=C(/C)C(=O)O[C@H]1[C@H](OC(=O)/C(C)=C\C)[C@@]23C(CC1(C)C)[C@]1(CCC4[C@@]5(C)CC[C@H](O[C@@H]6O[C@H](C(=O)O)[C@@H](O)[C@H](O[C@@H]7O[C@H](CO)[C@H](O)[C@H](O)[C@H]7O[C@@H]7O[C@@H](C)[C@H](O)[C@@H](O)[C@H]7O[C@@H]7OC[C@@H](O)[C@H](O)[C@H]7O)[C@H]6O[C@@H]6O[C@H](CO)[C@H](O)[C@H](O)[C@H]6O)C(C)(C)C5CC[C@@]4(C)[C@]1(C)C[C@H]2O)O[C@H]3O` (stereo partly specified), the figures for the activity, negative = inhibition in assay [1] and in assay [5] were -2.94% [at 9.52 µM] and 3.76% [at 11.6 µM], respectively. Also, the activity change, negative = inhibition in assay [2] is -2.35% [at 9.73 µM]; in assay [3], 4.78% [at 11.6 µM]. Moreover, the activity change, negative = thiol reactive in assay [4] is 718% [at 11.5 µM]. The redox activity (% of DA3003) in assay [6] is 13% [at 11.5 µM].
Consider `Cc1cc(CS(=O)(=O)c2ccccc2)cc(OCc2ccc(CN3CCCC3CO)cc2)c1` (stereo unspecified), for which the Potency result in assay [1], in assay [2], in assay [3], in assay [4] and in assay [6] was “inactive” each time.
In the case of `c1ccc(-c2ccc(CNc3nc(-c4ccccn4)nnc3-c3ccccc3)cc2)cc1`, the Potency result in assay [1], in assay [2], in assay [3], in assay [4] and in assay [6] was “inactive” throughout.
For the compound `COc1cc(CCC2=NN=C(NC(=O)c3ccc(N4C[C@@H](C)N[C@@H](C)C4)cc3)C2)cc(OC)c1`, the Potency result in assay [1], in assay [2], in assay [3], in assay [4] and in assay [6] was “inactive” in each case.
Take `Clc1ccc(Nc2nc3ccccc3c3nc(C4CCCCC4)[nH]c23)cc1Cl`: the Potency result in assay [1], in assay [2], in assay [3], in assay [4], in assay [5] and in assay [6] was “inactive” throughout.
Consider `C=CC(C)(O)CC/C=C(/C)COC(=O)C(C)C1CCC(C)(C=C)O1` (stereo unspecified), for which the Potency entry in assay [1], in assay [2], in assay [3], in assay [4] and in assay [6] was “inactive” each time.
As for `CC(C)(Cc1nc(-c2ccc(O)cn2)no1)C(=O)NC1=C(C(=O)O)CCCC1`, the Potency result in assay [1], in assay [2], in assay [3], in assay [4] and in assay [6] was “inactive” in each case.
With `COC(=O)c1cc(Br)cnc1N1CCC(NC2CCCCC2)C(O)C1` (stereo unspecified), the Potency result in assay [1], in assay [2], in assay [3], in assay [4], in assay [5] and in assay [6] was “inactive” each time.
For the compound `COc1cc2c(cc1OCCCN1CCCC1)N=C(N)C21CCC1`, the Potency entry in assay [1], in assay [2], in assay [3] and in assay [5] was “inactive” throughout.
As to `O=C(Nc1ccc(N(Cc2ccsc2)C(=O)Cn2nnc3ccccc32)cc1)C1CC1`, the Potency result in assay [1], in assay [2], in assay [3], in assay [4] and in assay [6] was “inactive” each time.
Take `CCOc1ccc(CCNC(=O)c2cc3sc(Cl)cc3n2C)cc1OCC`: the Potency entry in assay [1], in assay [2], in assay [3], in assay [5] and in assay [6] was “inactive” in each case.
As to `C=C1CCC2[C@](C)(CCC[C@@]2(C)C=O)[C@H]1CC/C(C)=C/CO` (stereo partly specified), the Potency entry in assay [1], in assay [2], in assay [3], in assay [5] and in assay [6] was “inactive” throughout.
Regarding `COc1cc(CCc2ccc(OCC=C(C)C)cc2)cc(OC)c1OC`, the Potency entry in assay [1], in assay [2], in assay [3] and in assay [5] was “inactive” in each case.
For `COC(=O)c1sccc1S(=O)(=O)Nc1ccc(Nc2ccccc2)cc1OC`, the Potency result in assay [1], in assay [2], in assay [3], in assay [5] and in assay [6] was “inactive” throughout.
On to `COC(=O)c1ccc2c(c1)nc(NC(=O)c1ccccc1)n2CCCc1ccccc1`, for which the Potency entry in assay [1], in assay [2], in assay [3], in assay [5] and in assay [6] was “inactive” throughout.
Turning to `C=C[C@@]1(C)CCC2C(=CCC3[C@]2(C)CCC[C@@]3(C)C(=O)O)C1` (stereo partly specified), the Potency result in assay [1], in assay [2], in assay [3] and in assay [5] was “inactive” in each case.
On to `Cc1cc(F)ccc1[C@H]1C[C@@H](N2CCN3C(=O)CC[C@H]3C2)CCN1C(=O)N(C)[C@H](C)c1cc(C(F)(F)F)cc(C(F)(F)F)c1`, for which the Potency entry in assay [1], in assay [2], in assay [3], in assay [5] and in assay [6] was “inactive” in each case.
As to `CN(C)c1cccc(Oc2cnc(Nc3cccc(O)c3)nc2)c1`, the Potency result in assay [1], in assay [2], in assay [3], in assay [5] and in assay [6] was “inactive” each time.
Turning to `C=C(C(=O)OC[C@H]1O[C@@H](OC(=O)/C=C/c2ccccc2)[C@H](O)[C@@H](O)[C@@H]1O)C(O)CO` (stereo partly specified), the Potency entry in assay [1], in assay [2], in assay [3], in assay [5] and in assay [6] was “inactive” in each case.
